Assay results from the antibiotic and cytotoxicity screens of Wong et al. (2023).
Screen size: about 39,000 compounds; about 3,300 (8.5%) were called active. Only a selection was taken, and actives are over-represented in it overall.

These compounds were tested on HepG2 (assay: cytotoxicity call (relative viability < 0.9)). Settings: 10 µM.
In the case of `COc1ccc(CN(C)C[C@H]2OCCCC[C@@H](C)Oc3ccc(NC(=O)c4ccncc4)cc3C(=O)N([C@H](C)CO)C[C@@H]2C)cc1`, the cytotoxicity call is reported as “inactive”. With `COc1ccc(NC(=O)Nc2ccc3c(c2)[C@H]2C[C@H](CC(=O)NCc4ccncc4)O[C@@H](CO)[C@H]2O3)cc1` the cytotoxicity call was “inactive”. `C[C@@H]1CN([C@@H](C)CO)C(=O)c2c(c3ccccc3n2C)-c2ccccc2CO[C@@H]1CN(C)Cc1cccc(C(=O)O)c1` was tested, and the cytotoxicity call was “inactive”. `COc1ccc(C(N)=O)cc1` was tested, and the cytotoxicity call was “inactive”. With `CCCNC(=O)N(C)C[C@@H]1Oc2cc(C#Cc3ccccn3)ccc2S(=O)(=O)N([C@H](C)CO)C[C@H]1C` the cytotoxicity call was “inactive”. For `CC(C)NC(=O)Nc1ccc2c(c1)CC(=O)N([C@H](C)CO)C[C@@H](C)[C@H](CN(C)Cc1ccc(Oc3ccccc3)cc1)O2`, the cytotoxicity call was “inactive”. With `C[C@@H]1CN([C@H](C)CO)C(=O)Cc2cc(NC(=O)NC3CCCCC3)ccc2O[C@H]1CN(C)Cc1ccc(Cl)c(Cl)c1` the cytotoxicity call was “inactive”. For `CO[C@H]1CN(C)C(=O)c2ccc(NC(=O)NC(C)C)cc2OC[C@@H](C)N(Cc2ccc(-c3ccccn3)cc2)C[C@@H]1C`, the cytotoxicity call was “inactive”. With `COCCOC(=O)N1C(=O)[C@@]2(c3cc(C#CCCO)ccc31)[C@H](c1ccccc1OCCO)N1[C@H](c3ccccc3)[C@H](c3ccccc3)OC(=O)[C@H]1[C@@H]2C(=O)N1CCc2cc(OC)c(OC)cc2C1` the cytotoxicity call was “inactive”. With `CC(C)(C)OC(=O)C[C@@H]1CC=CC[C@@H](CC(=O)NCCO)C(=O)N[C@@H](Cc2c[nH]c3ccccc23)COC1=O` the cytotoxicity call was “inactive”. `C[C@@H]1CN([C@H](C)CO)C(=O)c2cc(NC(=O)CCCCCC(=O)Nc3ccccc3N)ccc2O[C@@H]1CN(C)Cc1ccccc1` was tested, and the cytotoxicity call was “inactive”. With `C[C@H](CO)N1C[C@H](C)[C@@H](CN(C)S(C)(=O)=O)OCCCC[C@H](C)Oc2ccc(NC(=O)c3ccncc3)cc2C1=O` the cytotoxicity call was “inactive”. In the case of `C[C@@H]1CN([C@@H](C)CO)C(=O)Cc2cc(NC(=O)Cn3cnnn3)ccc2O[C@H]1CN(C)C(=O)Nc1ccccc1`, the cytotoxicity call is reported as “inactive”. For `C[C@@H]1CN([C@@H](C)CO)C(=O)Cc2cc(NC(=O)Nc3cccc4ccccc34)ccc2O[C@H]1CN(C)Cc1ccccc1`, the cytotoxicity call was “inactive”. For `COC(=O)c1ccc(O)c(O)c1`, the cytotoxicity call was “inactive”. In the case of `C[C@H](CO)N1C[C@H](C)[C@@H](CN(C)Cc2ccc(Cl)c(Cl)c2)Oc2c(NS(=O)(=O)c3ccc(Cl)cc3)cccc2C1=O`, the cytotoxicity call is reported as “inactive”. In the case of `CCNC(=O)C=Cc1cccc(Br)c1`, the cytotoxicity call is reported as “active”. `CCOC(=O)C(CCc1ccccc1)NC1CCc2ccccc2N(CC(=O)O)C1=O.Cl` (centres undefined) was tested, and the cytotoxicity call was “inactive”. In the case of `C[C@H](CO)N1C[C@H](C)[C@@H](CN(C)Cc2ccc3c(c2)OCO3)Oc2ccc(NC(=O)Cn3cnnn3)cc2C1=O`, the cytotoxicity call is reported as “inactive”. `Nc1cc(-c2ccccc2)ccc1O` was tested, and the cytotoxicity call was “inactive”. For `C[C@H](CO)N1C[C@H](C)[C@H](CN(C)Cc2ccccc2)OCCCC[C@H](C)Oc2ccc(NS(=O)(=O)c3ccc(Cl)cc3)cc2C1=O`, the cytotoxicity call was “inactive”. For `C[C@@H]1CN([C@H](C)CO)C(=O)c2cccc(NC(=O)c3nc4ccccc4s3)c2O[C@H]1CN(C)Cc1ccc(Oc2ccccc2)cc1`, the cytotoxicity call was “inactive”. With `COc1cccc(NC(=O)N(C)C[C@H]2Oc3cc(C#CC4(O)CCCC4)ccc3S(=O)(=O)N([C@@H](C)CO)C[C@@H]2C)c1` the cytotoxicity call was “inactive”. With `C[C@@H]1CCCCO[C@@H](CN(C)C(=O)NC2CCCCC2)[C@H](C)CN([C@@H](C)CO)C(=O)c2cc(NS(=O)(=O)c3ccccc3)ccc2O1` the cytotoxicity call was “active”. For `COc1ccc([C@@H]2CC=CC[C@H](C)Oc3ccccc3C(=O)N(C)[C@@H](Cc3ccccc3)C(=O)N2)c(OC)c1`, the cytotoxicity call was “inactive”. In the case of `CCC(C(C)O)n1ncn(-c2ccc(N3CCN(c4ccc(OCC5COC(Cn6cncn6)(c6ccc(F)cc6F)C5)cc4)CC3)cc2)c1=O` (centres undefined), the cytotoxicity call is reported as “active”. For `C[C@@H]1CCCCO[C@@H](CN(C)Cc2ccc3c(c2)OCO3)[C@H](C)CN([C@H](C)CO)C(=O)c2cc(NC(=O)Nc3ccc(F)cc3)ccc2O1`, the cytotoxicity call was “active”. In the case of `COc1ccccc1-c1cnc2c(c1)C(=O)N([C@@H](C)CO)C[C@@H](C)[C@@H](CN(C)C(=O)c1ccncc1)O2`, the cytotoxicity call is reported as “inactive”. In the case of `Cc1ccc(S(=O)(=O)Nc2ccc3c(c2)C(=O)N([C@@H](C)CO)C[C@@H](C)[C@H](CN(C)Cc2ccc(C(F)(F)F)cc2)O3)cc1`, the cytotoxicity call is reported as “inactive”. With `C[C@H](CO)N1C[C@H](C)[C@@H](CN(C)Cc2ccc(C(=O)Nc3ccccc3N)cc2)Oc2ccc(NS(=O)(=O)c3ccc(Cl)cc3)cc2C1=O` the cytotoxicity call was “inactive”. With `O=C(O)C(O)C(O)C(OC1OC(CO)C(O)C(O)C1O)C(O)CO` (centres undefined) the cytotoxicity call was “inactive”. `Cc1noc(C)c1S(=O)(=O)N(C)C[C@H]1Oc2ccc(NS(=O)(=O)c3cn(C)cn3)cc2CC(=O)N([C@@H](C)CO)C[C@H]1C` was tested, and the cytotoxicity call was “inactive”. With `O=C(O)Cn1c(=O)oc2ccccc21` the cytotoxicity call was “inactive”. For `COc1ccc(S(=O)(=O)Nc2ccc3c(c2)C(=O)N([C@H](C)CO)C[C@H](C)[C@H](CN(C)S(=O)(=O)c2c(C)noc2C)O3)cc1`, the cytotoxicity call was “inactive”. For `O[C@@H]1[C@@H](O)[C@H](Nc2ccccc2)OC[C@H]1O`, the cytotoxicity call was “inactive”. In the case of `COc1ccc(S(=O)(=O)N[C@H]2C=C[C@H](CC(=O)NCCc3ccncc3)O[C@@H]2CO)cc1`, the cytotoxicity call is reported as “inactive”. For `C[C@@H]1CN([C@@H](C)CO)C(=O)Cc2cc(NC(=O)Nc3cccc4ccccc34)ccc2O[C@@H]1CN(C)Cc1ccncc1`, the cytotoxicity call was “active”. With `C[C@H]1CN([C@@H](C)CO)C(=O)c2cc(NS(=O)(=O)c3cn(C)cn3)ccc2O[C@H]1CN(C)S(=O)(=O)c1ccccc1` the cytotoxicity call was “inactive”. In the case of `C[C@@H]1CN([C@@H](C)CO)C(=O)Cc2cc(NC(=O)Nc3ccc(F)cc3)ccc2O[C@H]1CN(C)Cc1ccc(-c2ccccc2)cc1`, the cytotoxicity call is reported as “active”. In the case of `C[C@H]1CN([C@@H](C)CO)C(=O)Cc2cc(NS(=O)(=O)c3cccs3)ccc2O[C@@H]1CN(C)S(=O)(=O)c1cn(C)cn1`, the cytotoxicity call is reported as “inactive”. With `C[C@H]1CN([C@@H](C)CO)C(=O)c2cccc(NS(C)(=O)=O)c2O[C@@H]1CN(C)C(=O)Nc1ccccc1` the cytotoxicity call was “inactive”. In the case of `COc1ccc(S(=O)(=O)N(C)C[C@H]2Oc3ccc(NS(=O)(=O)c4ccc(C)cc4)cc3CC(=O)N([C@H](C)CO)C[C@@H]2C)cc1`, the cytotoxicity call is reported as “inactive”. With `O=C(C[C@@H]1C[C@H]2c3cc(NS(=O)(=O)c4ccccc4)ccc3O[C@H]2[C@H](CO)O1)NCC(F)(F)F` the cytotoxicity call was “inactive”. `C[C@H](CO)N1C[C@H](C)[C@H](CN(C)Cc2ccc3c(c2)OCO3)OCCCC[C@H](C)Oc2ccc(NC(=O)Nc3ccccc3)cc2C1=O` was tested, and the cytotoxicity call was “active”. For `C[C@H](CO)N1C[C@H](C)[C@H](CN(C)C(=O)Nc2cccc3ccccc23)Oc2c(NC(=O)c3nc4ccccc4s3)cccc2C1=O`, the cytotoxicity call was “inactive”. With `C[C@H]1[C@H]([Si](C)(C)F)[C@@H](CCO)O[C@]12C(=O)N(Cc1cccc(N3C(=O)COc4ccccc43)c1)c1ccccc12` the cytotoxicity call was “inactive”. For `C[C@@H]1CN([C@H](C)CO)C(=O)c2cc(NS(=O)(=O)c3ccc(Cl)cc3)ccc2O[C@@H](C)CCCCO[C@@H]1CN(C)Cc1ccc(C(F)(F)F)cc1`, the cytotoxicity call was “inactive”. `C[C@H](CO)N1C[C@H](C)[C@@H](CN(C)Cc2ccc(Cl)c(Cl)c2)Oc2c(NS(=O)(=O)c3ccccc3)cccc2C1=O` was tested, and the cytotoxicity call was “active”. For `CO[C@H]1CN(C)C(=O)c2ccc(NS(=O)(=O)c3cn(C)cn3)cc2OC[C@H](C)N(Cc2cccc(F)c2)C[C@H]1C`, the cytotoxicity call was “inactive”. In the case of `C[C@H](CO)N1C[C@H](C)[C@H](CN(C)Cc2ccccc2)OCCCC[C@H](C)Oc2ccc(NC(=O)Nc3ccc(F)cc3)cc2C1=O`, the cytotoxicity call is reported as “active”. For `C=CCOC[C@H]1NCCc2c1nnn2CC`, the cytotoxicity call was “inactive”. In the case of `Cc1ccc(S(=O)(=O)Nc2cccc3c2O[C@@H](CN(C)S(=O)(=O)c2ccccc2)[C@H](C)CN([C@H](C)CO)C3=O)cc1`, the cytotoxicity call is reported as “inactive”. `C[C@@H]1CCCCO[C@@H](CN(C)S(=O)(=O)c2ccc(Cl)cc2)[C@@H](C)CN([C@H](C)CO)C(=O)c2cc(NC(=O)C3CCCCC3)ccc2O1` was tested, and the cytotoxicity call was “inactive”. With `Cc1ccc(S[C@]2(C(=O)NC(C)C)CC(=O)N(Cc3ccccc3Cl)[C@@H]2c2ccc(CO)cc2)cc1` the cytotoxicity call was “inactive”. In the case of `COCCOC(=O)N1C(=O)[C@@]2(c3cc(C#CC4(O)CCCCCC4)ccc31)[C@H](c1ccc(OCCO)cc1)N1[C@H](c3ccccc3)[C@H](c3ccccc3)OC(=O)[C@H]1[C@@H]2C(=O)N1CCCCCCC1`, the cytotoxicity call is reported as “active”. In the case of `C[C@@H]1CN([C@@H](C)CO)C(=O)c2cc(NC(=O)Nc3ccc(C(F)(F)F)cc3)ccc2O[C@H]1CN(C)Cc1ccc(C(=O)Nc2ccccc2N)cc1`, the cytotoxicity call is reported as “active”. `Cc1noc(C)c1NC(=O)N(C)C[C@H]1Oc2c(NS(=O)(=O)c3cn(C)cn3)cccc2C(=O)N([C@H](C)CO)C[C@@H]1C` was tested, and the cytotoxicity call was “inactive”. In the case of `O=C1CN(S(=O)(=O)Cc2ccccc2)C[C@H]2[C@H](c3ccc(C#Cc4cccc(F)c4)cc3)[C@@H](CO)N12`, the cytotoxicity call is reported as “active”. `COc1cccc(NC(=O)N[C@H]2C=C[C@@H](CC(=O)N3CCN(C)CC3)O[C@H]2CO)c1` was tested, and the cytotoxicity call was “inactive”. In the case of `COCC(=O)N(C)C[C@H]1Oc2cc(-c3ccc(C#N)cc3)ccc2S(=O)(=O)N([C@H](C)CO)C[C@H]1C`, the cytotoxicity call is reported as “inactive”.
